The record followed here is PubChem BioAssay (NCI).

The panel holds about 83,000 compounds, 20% with a hit somewhere; the sample as a whole holds those more often.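 How to read the values: 0–100, growth inhibition (40 = 60% inhibited); 0, no net growth; -100 to 0, cell death (-40 = 40% of starting cells died; -100 = all dead).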 A number with no mark means an inactive call. Activity calls are given as the source filed them. Rule for the calls: active = growth percent below 10; inactive = the rest.

Some test systems named below: HCT-15 colon; HT29 colon; SNB-75 CNS; SNB-19 CNS; U251 CNS; PC-3 prostate; SK-MEL-5 melanoma; UACC-62 melanoma; LOX IMVI melanoma; SK-MEL-28 melanoma; SK-MEL-2 melanoma; EKVX NSCLC; SN12C renal; UO-31 renal; TK-10 renal; ACHN renal; CAKI-1 renal; A498 renal; CCRF-CEM leukemia; MOLT-4 leukemia.
Assay in all cases: NCI-60 one-dose screen, 48 h (100 = growth as untreated, 0 = no growth, -100 = all killed)
What all share (settings): 10 µM unless noted

As to `O=C(c1ccc(F)c(Cl)c1)N1c2ccccc2Sc2ccccc21`, the growth in the test on HCT-15 colon was 27.2%; in the test with HT29 colon it was 36.2%; with SNB-75 CNS, 68.6%; in the test on SNB-19 CNS, 77%; with U251 CNS, 39.4%; in the test on PC-3 prostate, 40.3%. Also, the growth with SK-MEL-5 melanoma is 34.4%; in the test on UACC-62 melanoma, 25.7%; with LOX IMVI melanoma, 41.2%; in the test with SK-MEL-28 melanoma, 61.7%; with SK-MEL-2 melanoma, 65.2%; in the test on EKVX NSCLC, 74.1%. Also, the growth in the test on SN12C renal was 99.2%; in the test with UO-31 renal, 72.9%; with TK-10 renal, 85.2%; in the test on ACHN renal it was 104%; in the test with CAKI-1 renal it was 53.4%; in the test with A498 renal it was 61.7%. In addition, the figures for the growth with CCRF-CEM leukemia and in the test with MOLT-4 leukemia were 58.4% and 44.1%, respectively.
Take `CC1(C)CC[C@]2(C(=O)N3CCOCC3)CC[C@]3(C)C(=CC[C@@H]4[C@@]5(C)C/C(=C/c6ccncc6)C(=O)C(C)(C)[C@@H]5CC[C@]43C)[C@@H]2C1`: the growth in the test with HCT-15 colon was 7.19% (active); in the test with HT29 colon, 5.31% (active); in the test with SNB-75 CNS, 43%; in the test with SNB-19 CNS it was 47.5%; in the test with U251 CNS it was 18.4%; in the test with PC-3 prostate, 10.9%. In addition, the growth in the test on SK-MEL-5 melanoma was -63.5% (active); with UACC-62 melanoma, 2.88% (active); in the test with LOX IMVI melanoma it was -84% (active); in the test on SK-MEL-28 melanoma, -14.4% (active); in the test on SK-MEL-2 melanoma, -6.74% (active); in the test with EKVX NSCLC, 14.5%. Further, the growth with SN12C renal was 18%; in the test with UO-31 renal it was 11%; with TK-10 renal, 35.9%; with ACHN renal, 15.6%; with CAKI-1 renal, 16.7%; with A498 renal, -20.3% (active). Also, the growth with CCRF-CEM leukemia was -6.27% (active); in the test with MOLT-4 leukemia, -16.9% (active).
With `O=C1NC(=C(Cl)Cl)/C(=N/S(=O)(=O)NCCc2c[nH]c3ccccc23)N1`, the growth was 98.6% with HCT-15 colon; 15% in the test with HT29 colon; 78.5% in the test on SNB-75 CNS; 53.9% with SNB-19 CNS; 33.8% in the test on U251 CNS; 83.5% in the test on PC-3 prostate. Besides, the growth in the test with SK-MEL-5 melanoma is 74.3%; in the test on UACC-62 melanoma, 61.2%; in the test with LOX IMVI melanoma, 29.8%; in the test on SK-MEL-28 melanoma it was 84%; in the test on SK-MEL-2 melanoma, 46.2%; with EKVX NSCLC it was 101%. For the same compound, the growth in the test on SN12C renal is 35.2%; in the test on UO-31 renal, 71.6%; in the test with TK-10 renal it was 109%; with ACHN renal, 88.4%; with CAKI-1 renal, 83.7%; in the test on A498 renal, 71.5%. The growth in the test with CCRF-CEM leukemia was 7.47% (active); in the test on MOLT-4 leukemia, 18%.
Turning to `CCC/C(=N\NC(N)=O)C(OC)OC`, the growth with HCT-15 colon is 105%; in the test on HT29 colon, 97.8%; with SNB-75 CNS, 67.9%; with SNB-19 CNS it was 102%; in the test on U251 CNS it was 92.3%; in the test on PC-3 prostate, 97%. The growth was 100% in the test on SK-MEL-5 melanoma; 100% with UACC-62 melanoma; 84.4% in the test with LOX IMVI melanoma; 96.4% with SK-MEL-28 melanoma; 104% with SK-MEL-2 melanoma; 111% in the test with EKVX NSCLC. Further, the growth in the test on SN12C renal was 107%; with UO-31 renal, 89.3%; in the test on TK-10 renal it was 85.3%; in the test on ACHN renal, 105%; in the test with CAKI-1 renal, 114%; in the test with A498 renal, 91.1%. Moreover, the results for the growth in the test with CCRF-CEM leukemia and with MOLT-4 leukemia were 106% and 121%, respectively.
As for `Cc1ccc(C)n1/C=C/n1c(C)ccc1C`, the growth in the test with HCT-15 colon is 106%; in the test with HT29 colon, 102%; in the test with SNB-75 CNS, 80.7%; in the test on SNB-19 CNS, 98.4%; in the test on U251 CNS it was 109%; with PC-3 prostate, 62.8%. In addition, the growth in the test with SK-MEL-5 melanoma was 98.7%; in the test on UACC-62 melanoma, 98.8%; in the test on LOX IMVI melanoma, 105%; in the test with SK-MEL-28 melanoma, 125%; in the test with SK-MEL-2 melanoma, 109%; with EKVX NSCLC, 85.9%. Moreover, the growth with SN12C renal is 118%; with UO-31 renal, 93.6%; with TK-10 renal, 93.5%; in the test with ACHN renal, 112%; with CAKI-1 renal, 69.5%; in the test with A498 renal, 85.8%. In addition, the growth with CCRF-CEM leukemia is 88.4%; in the test on MOLT-4 leukemia it was 117%.
In the case of `CC[C@@H](c1ccc2cc(OC)ccc2c1)C(C)(C)C(=O)F`, the growth in the test on HCT-15 colon is 104%; with HT29 colon, 118%; in the test with SNB-75 CNS, 106%; in the test on SNB-19 CNS, 91.9%; in the test with U251 CNS, 98.8%; in the test on PC-3 prostate it was 101%. Further, the growth was 106% in the test on SK-MEL-5 melanoma; 103% with UACC-62 melanoma; 91.4% in the test with LOX IMVI melanoma; 106% in the test with SK-MEL-28 melanoma; 94.8% in the test with SK-MEL-2 melanoma; 96.1% in the test with EKVX NSCLC. Further, the growth was 105% with SN12C renal; 97% in the test with UO-31 renal; 126% in the test with TK-10 renal; 104% in the test with ACHN renal; 76.8% in the test with CAKI-1 renal; 98.4% in the test with A498 renal. Also, the growth in the test on CCRF-CEM leukemia was 114%; in the test with MOLT-4 leukemia, 99.2%.
Turning to `CCOC(=O)c1c(C)nc2c(c1N)CC(=O)N2Cc1cc(OC)c(OC)c(OC)c1`, the growth was 28.5% in the test with HCT-15 colon; 8.37% (active) in the test on HT29 colon; 53.9% with SNB-75 CNS; 66.1% with SNB-19 CNS; 38.3% in the test on U251 CNS; 52.4% with PC-3 prostate. Moreover, the growth was 23% in the test on SK-MEL-5 melanoma; 51% in the test with UACC-62 melanoma; 48.5% with LOX IMVI melanoma; 73.6% with SK-MEL-28 melanoma; 27% in the test on SK-MEL-2 melanoma; 51.6% with EKVX NSCLC. Further, the growth is 74% in the test on SN12C renal; 62.2% in the test on UO-31 renal; 54.8% in the test with TK-10 renal; 64.9% with ACHN renal; 50.6% in the test with CAKI-1 renal; 35.8% in the test on A498 renal. Moreover, the results for the growth in the test on CCRF-CEM leukemia and in the test with MOLT-4 leukemia were 78.2% and 52.1%, respectively.
Take `COc1cc2c3c(n(CCCCNCCCn4c5c(c6cc(OC)c(OC)cc6c4=O)C(=O)c4cc6c(cc4-5)OCO6)c(=O)c2cc1OC)-c1cc2c(cc1C3=O)OCO2`: the growth with HCT-15 colon was 99.6%; in the test with HT29 colon, 93.3%; in the test with SNB-75 CNS, 91%; in the test on SNB-19 CNS it was 102%; with U251 CNS, 91.6%; in the test on PC-3 prostate it was 93%. The growth with SK-MEL-5 melanoma was 102%; in the test with UACC-62 melanoma, 96.8%; in the test with LOX IMVI melanoma, 95.2%; in the test on SK-MEL-28 melanoma, 109%; with SK-MEL-2 melanoma it was 114%; in the test on EKVX NSCLC, 90.3%. The growth with SN12C renal is 102%; with UO-31 renal, 84.1%; with TK-10 renal, 100%; with ACHN renal, 95%; with CAKI-1 renal, 93.3%; in the test on A498 renal, 103%. Moreover, the growth with CCRF-CEM leukemia was 101%; in the test with MOLT-4 leukemia it was 96.5%.
